In PubChem BioAssay AID1159580 (chemical genetic matrix, 2015):
In all, about 5,500 compounds went through this assay and about 2,000 (36%) were called active. Inconclusive results (about 18%) are left out. Cut-off read from the data, not from the text of the source: active = normalized growth mostly below about 0.91 (no sharp cut-off); inconclusive = no clear call, values can overlap the other calls; inactive = mostly above about 0.92. The list shows a part of the results.

Assay: chemical genetic growth profiling, strain panel (AID 1159580);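 note: tested at 20 µM; growth read once vehicle control cultures reached saturation at 30 °C; 1 = growth at the plate median or of vehicle wells; lower values mean less growth of the strain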
Conditions: growth OD

Measured: normalized growth

CC1Cc2ccccc2N1NC(=O)c1ccc(Cl)c(S(N)(=O)=O)c1 (centres undefined)
inactive: S. cerevisiae deletion strains, locus YJR043C, strain POL32, stronger effect = lower value 1.02 | S. cerevisiae deletion strains, locus YJR066W, strain TOR1, stronger effect = lower value 0.94 | S. cerevisiae deletion strains, locus YJR075W, strain HOC1, stronger effect = lower value 1.01 | S. cerevisiae deletion strains, locus YKL009W, strain mrt4, stronger effect = lower value 1.01 | S. cerevisiae deletion strains, locus YKL068W, stronger effect = lower value 0.994 | S. cerevisiae deletion strains, locus YKL085W, strain MDH1 (second series), stronger effect = lower value 0.988 | S. cerevisiae deletion strains, locus YKL085W, strain MDH1, stronger effect = lower value 0.988 | S. cerevisiae deletion strains, locus YKL160W, strain elf1, stronger effect = lower value 0.991 | S. cerevisiae deletion strains, locus YKR001C, strain vps1, stronger effect = lower value 1.01 | S. cerevisiae deletion strains, locus YKR026C, strain gcn3, stronger effect = lower value 0.997 | S. cerevisiae deletion strains, locus YKR091W, strain srl3, stronger effect = lower value 0.997 | S. cerevisiae deletion strains, locus YLL001W, strain dnm1, stronger effect = lower value 0.994 | S. cerevisiae deletion strains, locus YLL026W, stronger effect = lower value 0.999 | S. cerevisiae deletion strains, locus YLL041C, strain sdh2, stronger effect = lower value 0.998 | S. cerevisiae deletion strains, locus YLR027C, strain aat2, stronger effect = lower value 1 | S. cerevisiae deletion strains, locus YLR039C, strain RIC1, stronger effect = lower value 1.03 | S. cerevisiae deletion strains, locus YLR058C, strain SHM2, stronger effect = lower value 1.01 | S. cerevisiae deletion strains, locus YLR102C, strain apc9, stronger effect = lower value 0.989 | S. cerevisiae deletion strains, locus YLR113W, strain HOG1, stronger effect = lower value 1 | S. cerevisiae deletion strains, locus YLR221C, strain rsa3, stronger effect = lower value 0.989 | S. cerevisiae deletion strains, locus YLR258W, strain gsy2, stronger effect = lower value 1.01 | S. cerevisiae deletion strains, locus YLR262C, strain YPT6 (second series), stronger effect = lower value 0.996 | S. cerevisiae deletion strains, locus YLR262C, strain YPT6, stronger effect = lower value 1.04 | S. cerevisiae deletion strains, locus YLR268W, strain sec22, stronger effect = lower value 1.03 | S. cerevisiae deletion strains, locus YLR320W, strain mms22, stronger effect = lower value 1 | S. cerevisiae deletion strains, locus YLR330W, strain CHS5, stronger effect = lower value 1.01 | S. cerevisiae deletion strains, locus YLR342W, strain FKS1 (second series), stronger effect = lower value 1.01 | S. cerevisiae deletion strains, locus YLR342W, strain FKS1, stronger effect = lower value 0.999 | S. cerevisiae deletion strains, locus YLR357W, strain rsc2, stronger effect = lower value 1.03 | S. cerevisiae deletion strains, locus YLR370C, strain arc18, stronger effect = lower value 1.01 | S. cerevisiae deletion strains, locus YLR371W, strain rom2, stronger effect = lower value 0.99 | S. cerevisiae deletion strains, locus YLR384C, strain iki3, stronger effect = lower value 1.01 | S. cerevisiae deletion strains, locus YLR418C, strain cdc73, stronger effect = lower value 0.989 | S. cerevisiae deletion strains, locus YML016C, strain PPZ1, stronger effect = lower value 1.01 | S. cerevisiae deletion strains, locus YML032C, strain rad52, stronger effect = lower value 0.994 | S. cerevisiae deletion strains, locus YML120C, strain ndi1, stronger effect = lower value 0.987 | S. cerevisiae deletion strains, locus YML124C, strain tub3, stronger effect = lower value 0.999 | S. cerevisiae deletion strains, locus YMR058W, strain fet3, stronger effect = lower value 1.01 | S. cerevisiae deletion strains, locus YMR078C, strain ctf18, stronger effect = lower value 0.994 | S. cerevisiae deletion strains, locus YMR125W, strain sto1, stronger effect = lower value 1.01 | S. cerevisiae deletion strains, locus YMR129W, stronger effect = lower value 1.01 | S. cerevisiae deletion strains, locus YMR205C, strain PFK2, stronger effect = lower value 0.985 | S. cerevisiae deletion strains, locus YMR223W, strain ubp8, stronger effect = lower value 0.977 | S. cerevisiae deletion strains, locus YMR231W, strain pep5, stronger effect = lower value 1 | S. cerevisiae deletion strains, locus YMR263W, strain SAP30, stronger effect = lower value 1.02 | S. cerevisiae deletion strains, locus YMR307W, strain GAS1, stronger effect = lower value 1.04 | S. cerevisiae deletion strains, locus YNL067W, strain RPL9B, stronger effect = lower value 1.01 | S. cerevisiae deletion strains, locus YNL071W, strain lat1, stronger effect = lower value 1.01 | S. cerevisiae deletion strains, locus YNL183C, strain NPR1, stronger effect = lower value 0.958 | S. cerevisiae deletion strains, locus YNL209W, strain ssb2, stronger effect = lower value 1 | S. cerevisiae deletion strains, locus YNL233W, strain BNI4, stronger effect = lower value 1.01 | S. cerevisiae deletion strains, locus YNL248C, strain rpa49, stronger effect = lower value 0.989 | S. cerevisiae deletion strains, locus YNL250W, strain rad50, stronger effect = lower value 0.984 | S. cerevisiae deletion strains, locus YNL271C, strain bni1, stronger effect = lower value 0.995 | S. cerevisiae deletion strains, locus YNL298W, strain CLA4, stronger effect = lower value 0.995 | S. cerevisiae deletion strains, locus YNL307C, strain MCK1, stronger effect = lower value 0.996 | S. cerevisiae deletion strains, locus YNL322C, strain KRE1 (second series), stronger effect = lower value 0.997 | S. cerevisiae deletion strains, locus YNR049C, strain mso1, stronger effect = lower value 1 | S. cerevisiae deletion strains, locus YNR052C, strain pop2, stronger effect = lower value 0.991 | S. cerevisiae deletion strains, locus YOL006C, strain TOP1, stronger effect = lower value 1.01 | S. cerevisiae deletion strains, locus YOL012C, strain htz1 0.983 | S. cerevisiae deletion strains, locus YOL147C, strain pex11, stronger effect = lower value 1 | S. cerevisiae deletion strains, locus YOR001W, strain rrp6, stronger effect = lower value 0.975 | S. cerevisiae deletion strains, locus YOR061W, strain CKA2, stronger effect = lower value 1.02 | S. cerevisiae deletion strains, locus YOR069W, strain VPS5, stronger effect = lower value 1.01 | S. cerevisiae deletion strains, locus YOR070C, strain gyp1, stronger effect = lower value 1 | S. cerevisiae deletion strains, locus YOR080W, strain dia2, stronger effect = lower value 1 | S. cerevisiae deletion strains, locus YOR083W, strain WHI5, stronger effect = lower value 0.983 | S. cerevisiae deletion strains, locus YOR106W, strain vam3, stronger effect = lower value 0.981 | S. cerevisiae deletion strains, locus YOR136W, strain idh2, stronger effect = lower value 0.992 | S. cerevisiae deletion strains, locus YOR144C, strain elg1, stronger effect = lower value 0.998 | S. cerevisiae deletion strains, locus YOR184W, strain ser1, stronger effect = lower value 0.982 | S. cerevisiae deletion strains, locus YOR231W, strain MKK1, stronger effect = lower value 0.971 | S. cerevisiae deletion strains, locus YOR265W, strain rbl2, stronger effect = lower value 1.02 | S. cerevisiae deletion strains, locus YOR270C, strain vph1, stronger effect = lower value 0.997 | S. cerevisiae deletion strains, locus YOR290C, strain snf2, stronger effect = lower value 0.952 | S. cerevisiae deletion strains, locus YOR316C, strain cot1, stronger effect = lower value 0.994 | S. cerevisiae deletion strains, locus YPL051W, strain arl3, stronger effect = lower value 0.993 | S. cerevisiae deletion strains, locus YPL055C, strain LGE1, stronger effect = lower value 1 | S. cerevisiae deletion strains, locus YPL078C, strain atp4, stronger effect = lower value 0.984 | S. cerevisiae deletion strains, locus YPL106C, strain sse1, stronger effect = lower value 0.994 | S. cerevisiae deletion strains, locus YPL240C, strain hsp82, stronger effect = lower value 1.01 | S. cerevisiae deletion strains, locus YPL256C, strain CLN2, stronger effect = lower value 0.998 | S. cerevisiae deletion strains, locus YPR119W, strain clb2, stronger effect = lower value 0.991 | S. cerevisiae deletion strains, locus YPR141C, strain kar3, stronger effect = lower value 0.998 | S. cerevisiae deletion strains, locus YPR163C, strain tif3, stronger effect = lower value 1 | S. cerevisiae deletion strains, locus YPR167C, strain met16, stronger effect = lower value 0.997 | S. cerevisiae deletion strains, strain wtn01, stronger effect = lower value 1.02 | S. cerevisiae strains, strain wild type, stronger effect = lower value 1.01
